Bioassay records deposited in PubChem by National Center for Advancing Translational Sciences (NCATS).
D1 ag: Allosteric Agonists of the Human D1 Dopamine Receptor: qHTS | AID 504660, 2011 | 360,000 tested, 1% active | activation, % at 2 µM | HEK293 T-REx D1 cells, calcium flux, agonist mode
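Tetracycline-induced HEK293 TREx D1 cells, force-coupled to calcium signalling, were dye-loaded with a no-wash calcium kit. Compound was pin-added after a 10 s baseline. Fluorescence was read kinetically at 1 cycle/s for 180 s, with calcium rises flagged as agonism.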
D1 PAM: Potentiators of Human D1 Dopamine Receptor: qHTS; D(1A) dopamine receptor (Homo sapiens), P21728; HEK293 TREx D1 cells, calcium flux, dopamine EC20 potentiation; potentiation, % at 10 µM; 360,000 tested, 0.036% active; AID 504651, 2011; in the data active = potentiation above about 30%
TRHR ag: qHTS for Small Molecule Agonists and Allosteric Enhancers of Human TRH Receptor: Primary Screen for Agonists | Thyrotropin-releasing hormone receptor (Homo sapiens), P34981 | TRHR cells, calcium flux fluo-8, FDSS agonist mode | 360,000 tested, 0.18% active | activation, % at 2 µM
Target sequence (P34981 whole entry, looked up): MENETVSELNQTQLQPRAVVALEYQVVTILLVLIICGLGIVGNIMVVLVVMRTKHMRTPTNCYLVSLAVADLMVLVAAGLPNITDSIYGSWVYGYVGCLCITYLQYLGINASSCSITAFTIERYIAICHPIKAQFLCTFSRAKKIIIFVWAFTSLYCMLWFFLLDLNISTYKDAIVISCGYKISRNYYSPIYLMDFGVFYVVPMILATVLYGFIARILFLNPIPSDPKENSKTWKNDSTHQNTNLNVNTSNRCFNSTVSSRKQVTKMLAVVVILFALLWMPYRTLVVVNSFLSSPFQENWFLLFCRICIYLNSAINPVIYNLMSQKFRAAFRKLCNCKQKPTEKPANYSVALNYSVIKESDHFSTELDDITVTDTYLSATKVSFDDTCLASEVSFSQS
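Agonist-mode FDSS calcium read (Ex 480/Em 530, 1 s cycles) in 1536-well TRHR cells with fluo-8 dye, after 10-cycle baseline and 23 nL compound addition; TRH at EC20 (10 nM final) added afterwards for the enhancer phase.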
D1 antag: Antagonist of Human D 1 Dopamine Receptor: qHTS; D(1A) dopamine receptor (Homo sapiens), P21728; HEK293 TREx D1 cells, calcium flux, dopamine EC80; active compounds read low; activity change, negative = inhibition, % at 10 µM; 360,000 tested, 3.2% active; in the data active = activity change below about -30%
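Cells carrying a force-coupled, tetracycline-inducible human D1 receptor report calcium flux. Each well gets a 10 s baseline, compound with 180 s monitoring, then an EC80 dopamine stimulus with a second 180 s kinetic read.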
TRHR enhancer: qHTS for Small Molecule Agonists and Allosteric Enhancers of Human TRH Receptor: Primary Screen for Enhancers; TRHR cells, fluo-8 calcium fluorescence, EC20 TRH enhancement; 360,000 tested, 0.66% active; enhancement, % at 2 µM; in the data active = enhancement above about 30%
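TRHR-expressing cells loaded with fluo-8 calcium dye were read kinetically (ex 480/em 530) during compound addition, then stimulated with an EC20 of TRH (10 nM final). Enhancement of the Gq-mediated intracellular calcium response was scored.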
Each line names hits and unclear results; the compound was inactive in the other large screens; ! = not active in a repeat. Rows were chosen to be rich in hits. Some 4.6% of all compounds tested hit in one or more screens of this group. Rule as the data show it, unless noted: active = activation above about 30%; inactive = the rest.

Cc1ccc(CNC(=O)c2cccnc2Sc2cccc(Cl)c2)cc1	D1 ag 46
Cc1cc(C)c2c(CC(=O)N(Cc3ccc(N(C)C)cc3)Cc3ccco3)coc2c1	none
COc1ccc2cc(C(C)C(=O)OC(C)C)ccc2c1 (configuration not stated)	D1 antag -37
COc1cccc(C2C=C(c3ccc(C)c(C)c3)Nc3nnnn32)c1OC (configuration not stated)	none
CCC(=O)NC(c1cccc(C)c1)c1cc(Cl)c2cccnc2c1O (configuration not stated)	none
CCOc1ccc(NC(=O)CC2C(=O)N(c3ccc(OC)cc3)C(=O)N2CCC2=CCCCC2)cc1 (configuration not stated)	none
CC(C)(C)c1ccc(NC(=O)C2=CC=CN3CCS(=O)(=O)N=C23)cc1	none
O=C(CSc1nnc(Cn2c(=O)sc3ccccc32)n1-c1ccccc1)N1CCOCC1	none
CCCCCc1cc(=O)oc2c(C(CCN3CCN(c4ccccc4)CC3)c3ccc4c(c3)OCO4)c(OC)cc(OC)c12 (configuration not stated)	D1 antag -31
c1ccc(-c2ccccc2OCCCN2CCCC2)cc1	D1 antag -39
Cc1ccccc1OCC(=O)N1N=C(C(F)(F)F)CC1(O)C(C)(C)C (configuration not stated)	D1 ag 59.4
CCC(=O)Nc1cccc(NC(=S)NC(=O)c2cccc(C)c2)c1	D1 antag -37.7
CCN1CCN(c2cc(N3CCc4ccccc4C3)c(F)cc2[N+](=O)[O-])CC1	D1 antag -40
CCc1cc2c(COC(=O)c3c(C)noc3C)cc(=O)oc2cc1O	TRHR enhancer 33
Clc1cccc(Cl)c1C[n+]1ccc2ccccc2c1	none
COC(=O)c1ccccc1NC(=O)CCC(=O)N1CCSc2ccccc21	none
CCCN1CCN(CCCNC(=O)CN2C(=O)c3cccnc3Oc3ccc(Cl)cc32)CC1	none
Cc1ccc2nc(CCl)[n+]([O-])c(-c3ccccc3)c2c1	D1 antag -38.1
Cc1csc2nc(COC(=O)c3ccccc3NC(=O)c3cccc(Br)c3)cc(=O)n12	D1 antag -53
O=C(NCCCN1CCOCC1)c1ccc2c(c1)N(Cc1cccc(Cl)c1)C(=O)c1ccccc1S2	none
CCn1c(CNc2ccc(F)cc2)nnc1SCC(=O)N1CCCc2ccccc21	D1 antag -30.7
O=C(COC(=O)c1cc(=O)[nH]c2ccccc12)Nc1nccs1	none
CCn1c(=O)cc(OCC(=O)N2CCN(c3ccc(C)cc3)C(C)C2)c2ccccc21 (configuration not stated)	none
CCOc1ccc(NS(=O)(=O)c2ccc(C(=O)NCC(c3ccco3)N(C)C)cc2)cc1 (configuration not stated)	D1 ag 69.6
COC(=O)COc1ccc2c(=O)c(-c3ccccc3)coc2c1	D1 antag -42
NC(=O)c1ccsc1NC(=O)COC(=O)Cc1c[nH]c2ccccc12	D1 antag -34
COc1ccc(CNC(=O)c2ccc(NC(=O)C3=CSCCO3)cc2)cc1	TRHR enhancer 34.4
Cc1ccc(NS(=O)(=O)c2cc(Br)cnc2N)c(Cl)c1	none
Cc1ccccc1CC1(CO)CCCN(Cc2c(C)nn(C)c2Cl)C1 (configuration not stated)	D1 antag -33
Brc1ccc(CN2C3=NCCCN3c3ccccc32)cc1	D1 ag 30.2
CC(OC(=O)Cc1cccc(C(F)(F)F)c1)C(=O)Nc1ccc(Cl)cn1 (configuration not stated)	none
CCc1ccccc1NC(=O)C(=O)NCC(c1cccnc1)N1CCN(c2ccccc2F)CC1 (configuration not stated)	none
CCC1=NN(C(=O)Cc2ccc([N+](=O)[O-])cc2)C(O)(C(F)(F)F)C1 (configuration not stated)	D1 ag 33.1
CN(CCc1nc2ccccc2[nH]1)Cc1nc(CC2CC2)no1	none
Cc1cc(C)n2ncc(C(=O)Nc3ccc(Cl)c(Cl)c3)c2n1	none
O=C(CCCn1c(=O)c2cccn2c2ccccc21)Nc1cc(C(F)(F)F)ccc1Cl	none
O=[N+]([O-])c1ccc(CNc2ccc(Cl)cc2)s1	D1 antag -37
CCOC(=O)[C@H]1[C@H]2COc3ccc(Br)cc3[C@@H]2N2C(=O)CN(Cc3ccc(OC)cc3)C(=O)[C@@]12C	D1 antag -30.1
COc1cc(/C=C2\SC(=S)N(NC(=O)c3cccc(O)c3)C2=O)ccc1O	D1 ag 110.0, TRHR ag 75.0
COc1ccc(CCC(=O)NCc2ccc3c(c2)CCN3C(=O)c2ccc(Cl)cc2)cc1	D1 antag -35
CC(=O)N1CCN(C(=O)c2cc(S(=O)(=O)Nc3ccc(S(C)(=O)=O)cc3)ccc2Cl)CC1	none
O=C1CN(C(=O)COC(=O)CCSc2ccccc2Cl)c2ccccc2N1	TRHR enhancer 33
CCN(CC)CCCNC(=O)c1ccc2c(c1)N(Cc1c(F)cccc1Cl)C(=O)c1ccccc1S2	D1 ag 44.9
O=C(Cc1ccccc1)Nc1sc2c(c1C(=O)Nc1cccc(Cl)c1)CCCCC2	none
C=CCNC(=O)c1onc(CSc2ccc(Cl)cc2)c1C(=O)O	none
CC(C)(C)NC(=O)c1cc(-c2ccccc2)n[nH]1	D1 antag -32
CCOC(=O)C1CCN(C(=O)c2cc(S(=O)(=O)N3CCOCC3)ccc2C)CC1	TRHR enhancer 31
CCN(C(=O)COC(=O)c1ccccc1SCC(=O)NC1CCCCCCC1)C1CCS(=O)(=O)C1 (configuration not stated)	none
N#C/C(=C/c1ccncc1)c1nc2ccccc2s1	D1 ag 101
CCc1ccc(S(=O)(=O)Nc2ccc(Cl)cn2)cc1	D1 antag -91.8
CCNC(=S)N1CCN(c2nc(-c3cccc(OC)c3)cs2)CC1	D1 antag -30
COc1cc(OC)cc(OC(=O)c2cccc(S(=O)(=O)N3CCN(C)CC3)c2)c1	none
COCCN(Cc1cc2cc(C)c(C)cc2nc1Cl)C(=O)Nc1ccccc1	none
O=C(CCc1ccccc1)NNC(=O)COc1ccc(Br)cc1	none
O=C(NC1CC(=O)N(c2ccccc2)C1)c1ccc(S(=O)(=O)N2CCOCC2)cc1 (configuration not stated)	none (no result: D1 antag)
COc1cccc(Cn2ncc3c4sc(B(O)O)cc4n(C)c3c2=O)c1	none
Cc1c(Cl)cccc1N1C(N)=C(C#N)C(c2cc(CN3CCOCC3)cs2)C2=C1CCCC2=O (configuration not stated)	none
COc1cc2c(C(=O)N(C)c3cc(Cl)ccc3OC)cn(CC(C)C)c(=O)c2cc1OC	none
O=C(CSc1nnc(-c2ccncc2)o1)NC1C2CC3CC(C2)CC1C3 (configuration not stated)	TRHR enhancer 30.5
